# PubChem BioAssay (NCI)
# Compounds without any hit were thinned out: in the full panel of roughly 83,000, 20% have a hit.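 Percent growth is the endpoint: 0 to 100 indicates growth inhibition (40 means 60% inhibition), 0 means no net growth, and negative values indicate cell death.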 Unmarked numbers belong to inactive results. The source made the active and inactive calls. Rule for the calls: active = growth percent below 10; inactive = the rest.
# Tests used:
# Assay in all cases: NCI-60 one-dose screen, 48 h (100 = growth as untreated, 0 = no growth, -100 = all killed)
# Settings in all cases: 10 µM unless noted
# T-47D breast = test system: T-47D breast
# BT-549 breast = test system: BT-549 breast
# MDA-MB-435 melanoma = test system: MDA-MB-435 melanoma
# SW-620 colon = test system: SW-620 colon
# MCF7 breast = test system: MCF7 breast
# HCT-116 colon = test system: HCT-116 colon
# HCC-2998 colon = test system: HCC-2998 colon
# KM12 colon = test system: KM12 colon
SMILES,growth (T-47D breast),growth (BT-549 breast),growth (MDA-MB-435 melanoma),growth (SW-620 colon),growth (MCF7 breast),growth (HCT-116 colon),growth (HCC-2998 colon),growth (KM12 colon)
CCCCOc1nc2ccc(OC)cc2cc1-c1cc(-c2ccc(Cl)cc2)nc(-c2ccc(Cl)cc2)c1,97.4%,105%,107%,102%,97.5%,102%,109%,104%
CC(C)c1cc(C(C)C)c(S(=O)(=O)Oc2ccc(NC(=O)c3ccc(Cl)cc3)cc2)c(C(C)C)c1,7.98% (active),20.4%,41.4%,21.7%,16.3%,8.78% (active),26.3%,18.4%
COc1ccc(OC)c(/C=C/c2nnc(Nc3ccccc3)o2)c1,80.4%,97.1%,89.1%,113%,98.3%,103%,102%,89%
O=C(Nc1nc2ccc(F)cc2s1)c1cccnc1Nc1ccc(Cl)cc1Cl,0.802% (active),-9.44% (active),26.3%,20.2%,13%,11%,8.35% (active),9.49% (active)
N/C(=N\c1nc2ccccc2s1)NC(=O)Nc1cccc2ccccc12,38.5%,71.6%,-27.7% (active),19.7%,23.1%,0.264% (active),38.9%,14.7%
c1ccc(Cc2nn3cc(-c4ccccc4)nc3s2)cc1,87.6%,102%,114%,109%,87.2%,78.9%,103%,96.5%
O=C(COc1ccc(/C=C2\Cc3ccc(Cl)cc3C2=O)cc1)Nc1nc2ccccc2s1,101%,124%,113%,112%,103%,102%,115%,117%
COc1ccc(N)c(N)c1,92.6%,88%,101%,109%,60.2%,96.1%,92.7%,101%
COc1cc(C(=O)N/N=C/c2cc3cc(OCc4ccccc4)ccc3nc2OC)cc(OC)c1OC,54.3%,73.4%,88.3%,91.6%,78.4%,85.7%,96.7%,96.2%
O=C(/C=C/c1sc(Cl)nc1Cl)c1ccc(Br)cc1,91.1%,97.3%,98.4%,47.7%,27.9%,57.4%,52.1%,77.2%
COc1cc(C)c(Cc2cnc(N)nc2N)cc1OC,92.7%,95.4%,112%,102%,101%,112%,108%,111%
Cc1ccccc1C(=O)NN,102%,106%,111%,113%,102%,108%,95.4%,112%
O=C1CSC(c2c(Cl)cccc2Cl)N1c1nc(Cl)cc(=O)[nH]1 (configuration not stated),104%,228%,111%,102%,107%,103%,102%,112%
CCC12CCC[N+]3([O-])CCC4(C(=Nc5ccccc54)C(O)(C(=O)OC)C1)C23 (configuration not stated),94.8%,102%,112%,95.4%,116%,94.5%,97.8%,99.6%
CC1Cc2ccccc2N1NC(=O)c1ccc(Cl)c(S(N)(=O)=O)c1 (configuration not stated),100%,92.1%,102%,105%,92.2%,98.2%,96%,107%
COc1ccc2nc(NCCCNCCO)c3sc4ccc(F)cc4c(=O)c3c2c1,72.2%,91.6%,-69% (active),-66.4% (active),17.8%,-67.2% (active),-82.9% (active),-58.7% (active)
CNCCCNc1nc2ccccc2c2c(=O)c3cc(OC)ccc3sc12,81.7%,89.2%,37.3%,-50.3% (active),59.4%,10.3%,-71% (active),35.3%
NCCCNc1nc2ccccc2c2c(=O)c3cc(F)cc(Cl)c3sc12,88.4%,104%,26%,-49.3% (active),68.3%,-60.2% (active),84.3%,72.7%
O=C(N/N=C/c1c(Cl)cccc1Cl)c1ccc(C(F)(F)F)nc1Nc1cccc(C(F)(F)F)c1,-9.07% (active),-5.79% (active),24.2%,7.71% (active),1.97% (active),-19.6% (active),-29.2% (active),8.17% (active)
N#Cc1ccc(NC(=O)c2sc3nc4c(cc3c2N)C(=O)CCC4)cc1,95.9%,108%,97.4%,98.1%,97.4%,108%,99.2%,101%

SMILES,growth (T-47D breast),growth (BT-549 breast),growth (MDA-MB-435 melanoma),growth (SW-620 colon),growth (MCF7 breast),growth (HCT-116 colon),growth (HCC-2998 colon),growth (KM12 colon)
CCCCCCCCCCCCCCCCCCOc1ccccc1CCCOP(=O)(O)OCC[N+](C)(C)C,87.8%,77.4%,91.6%,69.2%,60.5%,44.9%,50.9%,13.2%
N#Cc1c(-c2ccc(Cl)cc2)nc(NCCO)[nH]c1=O,89.4%,102%,106%,112%,95.3%,104%,103%,96.9%
COc1ccc2nc(NC(=O)c3cccnc3Nc3ccc(S(N)(=O)=O)cc3)sc2c1,84.6%,84.7%,91.5%,109%,110%,93.5%,114%,97.8%
O=c1c2cc(C(F)(F)F)ccc2sc2c(NCCCNCCO)nc3ccccc3c12,-6.02% (active),86.1%,-73% (active),-75.9% (active),-59.7% (active),-72.8% (active),-89.8% (active),-67.8% (active)
CSc1ncccc1C(=O)OCC(=O)Nc1oc(C)c2c(C)n[nH]c(=O)c12,103%,99.1%,107%,105%,84%,109%,113%,103%
O=C1c2cccc3cccc(c23)C(=O)N1N1C(=O)c2cccc3c(NC4CCCCC4)ccc(c23)C1=O,88.4%,97.8%,102%,98.7%,88.8%,98.9%,108%,99.5%
CNCCCNc1nc2ccccc2c2c(=O)c3cc(F)ccc3sc12,22.4%,86.7%,-85.3% (active),-71.4% (active),-44.8% (active),-67% (active),-88.3% (active),-44.4% (active)
CN(C)CCNc1nc2ccccc2c2c(=O)c3cc(F)ccc3sc12,66.1%,64.4%,1.18% (active),-48% (active),34.3%,-11.2% (active),-64.5% (active),8.53% (active)
COc1cccc(Cc2nn3cc(-c4ccccc4)nc3s2)c1,91.2%,91.6%,79.2%,30.6%,27.5%,2.81% (active),104%,88.8%
C=C1CC[C@H](C(C)C)[C@@H]2[C@H]1[C@H]1CC(=C)[C@@H](O)CC[C@@](C)(O)[C@@H]2O1,97.1%,99.2%,96.8%,96.7%,97%,86.2%,77.9%,96.3%
CCN1C(=O)N(CC)C2Nn3c(s/c(=C4\C(=O)N(CCC(C)C)c5ccccc54)c3=O)=NC21 (configuration not stated),36.3%,99.6%,12.5%,61.1%,15.1%,12.6%,99.8%,67.9%
Cc1nn(-c2ccccc2)c(-n2ccnc2)c1/C=N/Nc1nc(-c2ccc(Cl)c(Cl)c2)cs1,28.7%,71.5%,66.2%,30.6%,17.1%,0.896% (active),63.5%,66.7%
O=C(/C=C/c1sc(Cl)nc1Cl)c1ccc(F)cc1,83.7%,103%,101%,24.7%,14.4%,39.4%,30.4%,60.8%
N#Cc1c(-c2ccc(Cl)cc2)nc2c(c(-c3ccccc3)nn2-c2ccccc2)c1-c1ccc(O)cc1,55.4%,62.3%,49%,54.4%,19.6%,14.3%,84.9%,41%
CC1CN(C2CCCCC2)C(=S)N(c2ccccc2)C1=O (configuration not stated),103%,108%,105%,103%,96.1%,101%,100%,97.3%
C/C(=N/NC(N)=S)c1sc(Nc2cccc(Cl)c2)nc1C,30.9%,84.1%,84.5%,81.8%,76.1%,74.4%,107%,87.8%
Nc1ccccc1-c1cc2c(c3c1[nH]c1ccccc13)CCCCC2,86.8%,108%,112%,96.2%,76%,76.3%,106%,88.9%
Cc1[nH]c(C(=O)Nc2ccc(C(=O)N3CCNCC3)cc2OC(C)C)c(Cl)c1Cl,64.1%,93%,35.9%,-55.8% (active),60%,14.5%,-45.9% (active),50.9%
CCOc1c(B(O)O)cccc1-c1nc2ccc3[nH]ncc3c2c2c1CCCC2,75.5%,25.1%,90.1%,38.3%,59.4%,34.8%,51%,32.2%
Cc1nc2ccccc2n1-c1ncnc2c1CC(C)c1ccccc1N2C (configuration not stated),72.1%,92.3%,8.87% (active),68%,61.8%,–,90%,73.6%

SMILES,growth (T-47D breast),growth (BT-549 breast),growth (MDA-MB-435 melanoma),growth (SW-620 colon),growth (MCF7 breast),growth (HCT-116 colon),growth (HCC-2998 colon),growth (KM12 colon)
Fc1cc2c(cc1Cl)N(c1ncnc3ccc(-c4cnc5cnccn45)cc13)CC2,74.9%,83.7%,101%,101%,75.8%,83.5%,90.6%,98.1%
CN1CCN(c2ccc(-c3ccc4ncc(C#N)c(Nc5ccc(F)c(Cl)c5)c4c3)cn2)CC1,60.8%,60.3%,81.6%,53.4%,66.9%,32.8%,68.9%,80.7%
CSc1ccc2c(c1)c(CCN)c(C)n2Cc1ccc(Cl)c(Cl)c1,-73.7% (active),-79.6% (active),-91.4% (active),-63.8% (active),-68.9% (active),-92.3% (active),-88.4% (active),-90.2% (active)
C[N+]1=C(/C=C/c2ccc(O)c3ncccc23)C(C)(C)c2ccccc21,23.7%,81.2%,59.6%,89%,13.7%,10.4%,92%,84.4%
Cn1cc(-c2ccc3cc(-c4ccc(CC(=O)Nc5cc(C(C)(C)C)nn5C)cc4)cnc3c2)cn1,-0.815% (active),-8.22% (active),5.58% (active),20.1%,13.4%,11.5%,32.9%,-33.3% (active)
O=C(Nn1c(NCC(=O)N2c3ccccc3Sc3ccccc32)nnc1-c1ccc(O)cc1)c1ccccc1,98.9%,98.4%,102%,105%,108%,91.7%,91.9%,104%
Cc1ccc(-c2nc(N3CCN(CC(=O)Nc4ccc(Cl)c(C(F)(F)F)c4)CC3)c3ccccc3n2)cc1,74.7%,94.2%,94.6%,91.7%,74.7%,79.2%,112%,94.2%
Cc1oc2nc[nH]c(=O)c2c1C(=O)/C=C/c1ccc(Br)cc1,4.69% (active),2.55% (active),19.8%,3.84% (active),9.43% (active),-11.6% (active),-33.9% (active),-5.18% (active)
CC/C=C\C[C@@H]1C/C=C2/C(=O)C=C[C@H]2C/C=C\CCCC(=O)O1,10.3%,-55.7% (active),-59.1% (active),-65.1% (active),-9.37% (active),-93.5% (active),-83.3% (active),-92.3% (active)
CC(=O)OC[C@H]1OC(Sc2sc(C(=O)c3ccc(Br)cc3)c(N)c2-c2nc3ccccc3s2)[C@H](OC(C)=O)[C@@H](OC(C)=O)[C@H]1OC(C)=O (some centres not stated),67.4%,90.2%,91.7%,104%,94.6%,91.3%,98.8%,95.7%
COc1c(N2CC3CCCN(C(C)=O)C3C2)c(F)cc2c(=O)c(C(=O)N[C@H]3C(O)[C@@H](O)C(CO)O[C@H]3O)cn(C3CC3)c12 (some centres not stated),99.9%,115%,105%,105%,101%,108%,115%,102%
CN(C)CCN1CCN(c2ncccc2C2Nc3ccccc3-n3cccc32)CC1 (configuration not stated),90.1%,92.3%,101%,97.8%,101%,105%,114%,105%
O=C(O)CCC/C=C\C[C@H]1C=CC(=O)/C1=C/C[C@@H](O)CCc1cccc(C(F)(F)F)c1,21.4%,5.1% (active),-53.5% (active),-35.8% (active),11%,-66.4% (active),-84.4% (active),-47% (active)
Cc1ccc2c(-c3cc(-c4ccccc4)nc(N)c3C#N)cc(=O)oc2c1,86%,75.8%,106%,107%,100%,87.1%,96.4%,97.4%
CC1(C)C2CC1C1(/C=N/NC(N)=S)C(C2)C(C#N)(C#N)C1(C#N)C#N (configuration not stated),64.1%,96.3%,88.6%,50%,59.2%,40.7%,94.1%,95.7%
NS(=O)(=O)c1ccc(N=Nc2ccc(-c3nn4cc(-c5ccccc5)nc4s3)cc2)cc1,87.6%,84.8%,101%,96.2%,94%,88.8%,104%,95.7%
COc1cc2cc(Oc3ccc(NC(=O)Nc4cccc(C(F)(F)F)c4)cc3)c(C)nc2cc1OCCN1CCOCC1,30.3%,70.8%,30.4%,36.9%,9.35% (active),–,89.2%,29.8%
CCCCC1CCCC12NC(=O)NC2=O (configuration not stated),91.7%,95.1%,109%,102%,105%,99.4%,96.9%,106%
